Screening results: PubChem BioAssay, National Center for Advancing Translational Sciences (NCATS)
pS6 MEF inh – mTORC1 pathway inhibition measured by phospho-rpS6 | 44,000 tested, 0.78% active | Potency, µM (titrated, usually from 38.3 µM), for the others: at the highest dose activity change, negative = inhibition, hits mostly inhibitors | AID 493208 | Tsc2-/- p53-/- MEF, phospho-rpS6 immunofluorescence/PI, 24 h;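 note: potency is the fitted concentration of half-maximal effect; plate controls were DMSO for no effect and rapamycin for full effect; nearly all actives have a fitted effect of over 50% in size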
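Tsc2-/-, p53-/- MEFs (empty-vector stable line) in DMEM + 10% FBS were treated with compounds 24 h at 37 degree Celsius, fixed, and immunostained for phospho-rpS6 (Alexa-488) with propidium iodide counterstain. Laser-scanning cytometry gave % positive cells, normalized against 7.5 nM rapamycin and DMSO.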
HTT prom inh – HTT promoter inhibition | AID 1508623 | Potency, µM (highest dose often 57.5 µM), inactives show top-dose activity change, negative = inhibition, actives largely listed as inhibitors | 48,000 tested, 0.93% active | HEK293 HTT promoter firefly luciferase reporter, 24 h; note: potency is the fitted concentration of half-maximal effect; nearly all actives have a fitted effect of over 50% in size
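HEK293 luciferase promoter-reporter cells (2,500/well) plated 24 h, then compounds added at up to 57.5 uM final for 24 h at 37 °C. Firefly luminescence by Dual-Glo, normalized to vehicle (0%) and zero RLU (-100%).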
HTT-AS promoter – HTT-AS promoter activation; HEK293 HTT-AS promoter firefly luciferase reporter, 24 h; response scale: percent change from vehicle, -100% = no light; Potency, µM (highest dose often 57.5 µM), inactives show at the highest dose activity change, positive = activation, usual class: activators; 48,000 tested, 0.24% active; AID 1508624; note: potency is the fitted concentration of half-maximal effect; nearly all actives have a fitted effect of over 55% in size
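HEK293 cells carrying firefly luciferase reporters were seeded at 2,500 per well in Opti-MEM and cultured for 24 h. They were then treated with compounds at up to 57.5 uM final for 24 h at 37 degrees C before Dual-Glo luminescence readout.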
OvCa metastasis – blocks SKOV3ip1 adhesion and invasion in omental model; SKOV3ip1-GFP adhesion/invasion on 3D omental model, fluorescence; Potency, µM (doses to about 45.8 µM), inactives show top-dose activity change, negative = inhibition, most hits filed as inhibitors; 46,000 tested, 0.1% active; AID 1963576;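 note: potency is the fitted concentration of half-maximal effect; plate controls were DMSO wells for no effect and tomatine positive control wells for full effect; nearly all actives have a fitted effect of over 65% in size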
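A 3D layer of primary human omental fibroblasts, mesothelial cells, fibronectin and collagen I, grown 48 hr, received SKOV3ip1-GFP cells in serum-free medium plus compounds at 0.36-46 umol/L. After 2 hr RT and 16 hr 37 C, fixed adherent GFP cells were counted; normalized to DMSO and tomatine.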
S16 viability – cytotoxicity in S16 Pmp22-F2sN Schwann cells; 43,000 tested, 0.48% active; Potency, µM (top dose mostly 57.5 µM), without a hit: top-dose activity change, negative = cytotoxicity, hits mostly cytotoxic; S16 Pmp22-F2sN Schwann cells viability, CellTiter-Glo, 24 h; AID 1508642; note: potency is the fitted concentration of half-maximal effect; % is set by controls: 0 for no effect and ±100 for the full control effect; nearly all actives have a fitted effect of over 65% in size
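Rat S16 Schwann reporter line, 24 h treatment with library compounds delivered at 23 nL per well. Cell viability by CellTiter-Glo luminescence.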
PMP22 txn – modulators of PMP22 gene transcription in S16 Schwann cells | S16 Pmp22-F2sN Schwann cells, FLuc/NLuc coincidence luminescence, 24 h | Potency, µM (doses to about 57.5 µM), inactives show top-dose activity change, negative = inhibition, usual class: inhibitors | 43,000 tested, 2% active; active = clear falling dose curves in both reporters; inconclusive = both reporters move, but less clearly or upward; inactive = either reporter flat; the % is the NLuc reporter signal; note: potency is the fitted concentration of half-maximal effect; % is set by controls: 0 for no effect and ±100 for the full control effect
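Reporter cells (S16 Pmp22-F2sN, 500–1,000 per well) exposed to compounds for 24 h, 37C, 5% CO2; lysis with FLuc read after 10 min, then Stop&Glo and NLuc read after 10 min.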
NLuc sat counter – counter-screen for PMP22 expression modulators: NanoLuc inhibition, saturating substrate; shares compounds with PMP22 txn; Secreted NLuc enzyme (filtered S16 cell medium), Nano-Glo luminescence; Potency, µM (top dose mostly 57.5 µM), for the others: top-dose activity change, negative = inhibition, actives largely listed as inhibitors; 690 tested, 4% active; AID 1508638; note: potency is the fitted concentration of half-maximal effect; % is set by controls: 0 for no effect and ±100 for the full control effect
NLuc Km ctr – inhibits NanoLuc under Km conditions, PMP22 counter-screen; shares compounds with PMP22 txn; secreted NLuc enzyme, coelenterazine luminescence, Km conditions; Potency, µM (series often up to 57.5 µM), without a hit: at the highest dose activity change, negative = inhibition, most hits filed as inhibitors; 690 tested, 5% active; AID 1508639; note: potency is the fitted concentration of half-maximal effect; % is set by controls: 0 for no effect and ±100 for the full control effect
FLuc ctr PMP22 – inhibits firefly luciferase, PMP22 counter-screen. Potency, µM (top dose mostly 57.5 µM), without a hit: at the highest dose activity, negative = inhibition, actives largely listed as inhibitors. shares compounds with PMP22 txn. 690 tested, under 10 active. purified P. pyralis FLuc, luminescence, 10 min; note: % of control where 0% means no effect
Target sequence (P08659 whole entry, looked up): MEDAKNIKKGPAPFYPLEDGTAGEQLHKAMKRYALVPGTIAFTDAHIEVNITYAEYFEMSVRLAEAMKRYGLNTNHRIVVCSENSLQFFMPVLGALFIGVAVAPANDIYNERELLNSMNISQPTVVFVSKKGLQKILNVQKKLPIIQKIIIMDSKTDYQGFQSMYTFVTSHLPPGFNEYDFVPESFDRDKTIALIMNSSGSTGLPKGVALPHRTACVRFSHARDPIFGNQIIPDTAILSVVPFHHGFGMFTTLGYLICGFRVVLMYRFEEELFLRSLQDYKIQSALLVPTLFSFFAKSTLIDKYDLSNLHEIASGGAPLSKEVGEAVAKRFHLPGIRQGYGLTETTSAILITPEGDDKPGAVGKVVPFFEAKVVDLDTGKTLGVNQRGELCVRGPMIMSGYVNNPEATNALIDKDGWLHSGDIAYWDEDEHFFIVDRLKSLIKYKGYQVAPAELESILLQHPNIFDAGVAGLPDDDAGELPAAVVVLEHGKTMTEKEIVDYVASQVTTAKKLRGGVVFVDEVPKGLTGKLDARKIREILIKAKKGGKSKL
S16 F2sN tox cnf – confirmation of cytotoxicity in S16 Pmp22-F2sN Schwann cells (luciferase reporters placed in the Pmp22 gene) | shares compounds with PMP22 txn | S16 Schwann cells viability, CellTiter-Glo ATP luminescence, 24 h | Potency, µM (titrated, usually from 57.5 µM), for inactives: at the top dose activity change, negative = viability loss, usual class: cytotoxic | 690 tested, 7% active; note: potency is the fitted concentration of half-maximal effect; % is set by controls: 0 for no effect and ±100 for the full control effect
PMP22 txn conf – confirmation of modulators of PMP22 gene transcription in S16 cells | Potency, µM (series often up to 57.5 µM), for the others: top-dose activity change, negative = inhibition, usual class: inhibitors | S16 Schwann cells Pmp22-F2sN, dual luciferase, 24 h | 690 tested, 22% active | shares compounds with PMP22 txn; active = clear falling dose curves in both reporters; inconclusive = both reporters move, but less clearly or upward; inactive = either reporter flat; the % is the FLuc reporter signal; note: potency is the fitted concentration of half-maximal effect
PMP22 HiBiT cnf – confirmation of modulators of rat PMP22 protein expression; shares compounds with PMP22 txn; S16 Schwann cells Pmp22-HiBiT, luminescence, 48 h; Potency, µM (series often up to 27.9 µM), for the others: top-dose activity change, negative = inhibition, hits mostly inhibitors; 95 tested, under 10 active; AID 1508647
Target sequence (P25094 whole entry, looked up): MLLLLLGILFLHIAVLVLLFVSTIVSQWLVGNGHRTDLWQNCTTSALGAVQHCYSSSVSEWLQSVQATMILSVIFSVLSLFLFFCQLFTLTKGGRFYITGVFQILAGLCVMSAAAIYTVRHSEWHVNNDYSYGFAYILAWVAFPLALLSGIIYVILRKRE
Numbers without * were called inactive; i = inactive; ? = inconclusive; nt = no result given; [ ] = dose if it differs, or a comment. A selection: hits, their analogues and other compounds. The true share with any hit is near 3.6%. Unless noted, calls come from the whole dose curve; as a rule, active = well fitted curve in the direction sought with a large enough effect; inconclusive = small, poorly fitted or top-dose-only effect, or another doubt; inactive = no such curve, though single readings can be large; an effect the other way counts as inactive or inconclusive.

SMILES	pS6 MEF inh	HTT prom inh	HTT-AS promoter	OvCa metastasis	S16 viability	PMP22 txn	NLuc sat counter	NLuc Km ctr	FLuc ctr PMP22	S16 F2sN tox cnf	PMP22 txn conf	others
COc1ccccc1N1CCN(C(=O)C2CCCN(S(=O)(=O)c3ccc4c(c3)CCCN4C(C)=O)C2)CC1 (centres undefined)	-29%	?	-28%	9%	?	?	nt	nt	nt	nt	nt
CN(C)CCC=C1c2ccccc2COc2ccc(CC(=O)O)cc21	nt	11%	9%	1%	nt	nt	nt	nt	nt	nt	nt
CCOC(=O)c1c(NC(=O)COc2cccc(C)c2C)sc(C(C)=O)c1C	13%	-5%	17%[11.5 µM]	i	7%	1%	nt	nt	nt	nt	nt
COc1ccc(NS(=O)(=O)c2ccc3[nH]c4c(c3c2)CCCC4)cc1OC	-17%	20µM*	-47%	3%	-10%	14µM*	-6%	?	2%	?	?
Cn1c(-c2cccc(Br)c2)cnc1NCc1cccc(F)c1	?	-20%	-23%	-1%	-11%	?	-11%	?	1%	-21%	-27%
CCOC(=O)c1c(NC(=O)c2nc(S(C)(=O)=O)ncc2Cl)sc(C(C)=O)c1C	3.7µM*	4%	2%	?	?	4.3µM*	?	?	-10%	14µM*	3.4µM*	PMP22 HiBiT cnf=?
O=C(COc1ccc(F)cc1)Nc1ccc2nc(SCC(=O)N3CCc4ccccc43)sc2c1	-1%	-10%	-12%	4%	13%	3µM*	?	-11%	-1%	-20%	?
Cc1cccc(-n2c(=O)c3c(c4cc(C)ccc4n3C)n(CC(=O)NCCC3=CCCCC3)c2=O)c1	-6%	-12%	-9%	2%	0%	?	2%	12%	5%	?	17µM*	PMP22 HiBiT cnf=4%
COc1cc(NS(=O)(=O)c2ccc3[nH]c4c(c3c2)CCCC4)cc(OC)c1OC	?	?	-55%	i	-7%	12µM*	-10%	?	-2%	-19%	?
O=C(NCc1ccccc1)c1cccc(Nc2nc3ccccc3n3nnnc23)c1	-3%	19%	-3%	6%	?	13µM*	-1%	2%	7%	22µM*	14µM*
O=C(CSc1c2c(nc3ccc(Cl)cc13)CCCC2)N1CCN(c2cccc(Cl)c2)CC1	-19%	?	-52%	-9%	-12%	20µM*	-8%	-1%	0%	17%	?
Cc1[nH]c2ccccc2c1C1(O)C(=O)N(Cc2ccc(Cl)cc2)c2ccccc21 (centres undefined)	?	-21%	-24%	i	?	?	nt	nt	nt	nt	nt
CCCN(C(=O)c1cc2c(=O)n(CC)c3ccccc3c2s1)c1ccccc1F	3%	11%	-1%	i	6%	7.6µM*	-19%	?	3%	-10%	?
COc1cc2nccc(Oc3ccc(NC(=O)Nc4cc(C)on4)c(Cl)c3)c2cc1OC	nt	?	-44%	5%	nt	nt	nt	nt	nt	nt	nt
N#CC(=C(N)Sc1ccc(N)cc1)c1ccccc1C(F)(F)F	nt	-4%	-11%	7%	nt	nt	nt	nt	nt	nt	nt
Cc1ccc(Cn2c(C)c3cnn(CC(=O)N4CCN(c5cc(C)ccc5C)CC4)c(=O)c3c2C)cc1	-5%	?	-51%	i	-16%	12µM*	-6%	15%	8%	-13%	-15%
CCCCOc1c(C(=O)c2c(F)cc(C)cc2F)cnc2n[nH]cc12	nt	?	-18%	27%	nt	nt	nt	nt	nt	nt	nt
Cc1ccc(S(=O)(=O)Nc2nc3ccccc3nc2Nc2ccc3nsnc3c2)cc1	nt	-22%[25.2 µM]	-27%[25.1 µM]	-10%[23.2 µM]	nt	nt	nt	nt	nt	nt	nt
C[C@@H](Oc1cc(-c2cnn(C3CCNCC3)c2)cnc1N)c1c(Cl)ccc(F)c1Cl	nt	?	-25%	-16%	nt	nt	nt	nt	nt	nt	nt
Cc1cccc(N2CCN(C(=O)c3cccc(-n4c(C)nc5cccnc54)c3)CC2)c1C	-16%	?	-32%	8%	0%	13µM*	?	?	5%	10%	-4%
N#CC1=C2SCN(C3CCCCC3)CN2C(=O)CC1c1c(F)cccc1Cl (centres undefined)	-1%	-18%	-14%	1%	-2%	9.5µM*	11µM*	7.7µM*	-11%	2%	-18%
CCOCCCn1c(=N)c(C(=O)NC2CCCC2)cc2c(=O)n3cccc(C)c3nc21	-6%	-5%	-4%	17%	-3%	?	-5%	1%	0%	24%	?
CCC1CCCCN1CCCNC(=O)c1ccc2c(c1)N(Cc1ccccc1F)C(=O)c1ccccc1S2(=O)=O (centres undefined)	?	?	-33%	-17%	?	8.9µM*	-21%	4%	-14%	?	?
O=C(CSc1nc2nccnc2c(=O)n1CCc1c[nH]c2ccccc12)Nc1ccc(F)cc1	6%	-22%	-31%	21%	12%	7µM*	?	?	-14%	7%	-40%
